The results in this text go back to PubChem BioAssay (EPA / NIEHS).

Test [1] in a line: TOX21_p53_BLA_p3_viability: Viability Assessment in the Tox21 HCT-116 p53 Agonism Beta-lactamase Assay, Phase 3 (AID 2283593).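 Further: cells exposed to compound for 16 h before reading.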 Summed up:
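HCT116 cells, 4000/well, dosed 5 h after plating by pin transfer (217-fold dilution from DMSO stock) and incubated 16 h at 37C, 5% CO2. Viability read as ATP luminescence with CellTiter-Glo after 30 min at room temperature.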

The target of test [2] is Cellular tumor antigen p53 (Homo sapiens) (UniProt P04637). The test is described as follows: TOX21_p53_BLA_p3_ratio: Tox21 HCT-116 p53 Agonism Beta-lactamase Assay, Ratio, Phase 3 (AID 2283596). Summed up: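 HCT116 p53-bla cells (4000/well) given compound in DMSO (217-fold dilution) after 5 h, incubated 16 h at 37C. CCF4-AM substrate 2 h at room temperature; 460/530 nm emission ratio, gain fitted against DMSO.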

Test [3] can be described thus: TOX21_p53_BLA_p4_viability: Viability Assessment in the Tox21 HCT-116 p53 Agonism Beta-lactamase Assay, Phase 4 (AID 2283597).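 Further: hits lower the luminescence signal meaning cytotoxicity.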 Put shortly: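 HCT-116 p53-bla cells, 4000/well, dosed after 5 h attachment and incubated 16 h at 37 °C, 5% CO2. Viability from CellTiter-Glo ATP luminescence after 30 min at room temperature, taken after the beta-lactamase read; loss of signal indicates cytotoxicity.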

Test [4] concerns the target Cellular tumor antigen p53 (Homo sapiens) (UniProt P04637). The test is described as follows: TOX21_p53_BLA_p5_ratio: Tox21 HCT-116 p53 Agonism Beta-lactamase Assay, Ratio, Phase 5 (AID 2283599). Summed up:
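HCT-116 p53-bla cells (4000/well) plated 5 h, dosed with compound (217-fold DMSO dilution) for 16 h at 37 C; CCF4-AM substrate 2 h at room temperature. Activity is the 460/530 nm emission ratio (405 nm excitation), fitted in gain-of-signal direction versus DMSO.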

A short description of test [5]: TOX21_p53_BLA_p5_viability: Viability Assessment in the Tox21 HCT-116 p53 Agonism Beta-lactamase Assay, Phase 5 (AID 2283600). Put shortly: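 HCT-116 p53 beta-lactamase reporter cells, 4000/well, were exposed to compound (pin transfer, 217-fold dilution) for 16 hours at 37C. Cellular ATP was read by CellTiter-Glo luminescence after 30 min at room temperature.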
The nature of test [6]: Tanguay_ZF_120hpf_MORT_legacy: (Legacy) Oregon State University Tanguay Lab 120 Hour Post-fertilization zebrafish Assay for Mortality (AID 2283633). Summed up: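 Dechorionated Tropical 5D wild-type zebrafish embryos, one per well from 6 hpf, static exposure in 0.64% DMSO at 28C until 120 hpf. Mortality scored as binary by brightfield microscopy at 24 and 120 hpf.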
Test [7] in a line: Tanguay_ZF_120hpf_YSE_legacy: (Legacy) Oregon State University Tanguay Lab 120 Hour Post-fertilization zebrafish Assay for Yolk Sac Edema (AID 2283634).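 On AC50: actives raise the incidence of yolk sac edema above the DMSO baseline.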 Summed up:
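Dechorionated Tropical 5D wild-type zebrafish embryos were exposed statically, one per well, from 6 to 120 hpf at 28C in 0.64% DMSO. Yolk sac edema was scored present/absent by brightfield at 120 hpf, and dead embryos were excluded.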

Test [8] can be described thus: Tanguay_ZF_120hpf_AXIS_legacy: (Legacy) Oregon State University Tanguay Lab 120 Hour Post-fertilization zebrafish Assay for Body Axis Malformation (AID 2283635).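 On AC50: potency for an increased fraction of larvae scored with body axis malformation.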 Put shortly:
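Dechorionated wild-type Tropical 5D zebrafish embryos, one per well, statically exposed from 6 hpf to 120 hpf at 28C in 0.64% DMSO final. Body axis malformation scored present/absent by brightfield microscopy at 120 hpf; dead embryos excluded.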

Test [9] can be described thus: Tanguay_ZF_120hpf_EYE_legacy: (Legacy) Oregon State University Tanguay Lab 120 Hour Post-fertilization zebrafish Assay for Eye Malformation (AID 2283636).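 Further: binary presence or absence of eye malformation scored by brightfield in 120 hpf larvae.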 Summed up:
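Dechorionated Tropical 5D zebrafish embryos, one per well from 6 hpf, static exposure to 120 hpf at 28C, 0.64% DMSO. Eye malformation scored present/absent by brightfield; dead embryos not scored.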

Test [10] has as its target Cellular tumor antigen p53 (Homo sapiens) (UniProt P04637). The test is described as follows: TOX21_p53_BLA_p4_ratio: Tox21 HCT-116 p53 Agonism Beta-lactamase Assay, Ratio, Phase 4 (AID 2283601). Put shortly:
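HCT-116 p53 beta-lactamase reporter cells (4000/well) preincubated 5 h, then compound (217-fold dilution of DMSO stock) for 16 h at 37C. CCF4-AM substrate added 2 h at room temperature; 460/530 nm emission ratio fitted upward versus DMSO.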

Results filed as inconclusive are left out. Calls of active or inactive are those of the source. How the source made its calls: active means hit-call score of the fitted dose curve at least 0.9, where 1 is the maximum; inconclusive means response in the unintended direction; inactive means score below 0.9.

Chain of Cellular tumor antigen p53 (Homo sapiens) (P04637 whole entry, looked up): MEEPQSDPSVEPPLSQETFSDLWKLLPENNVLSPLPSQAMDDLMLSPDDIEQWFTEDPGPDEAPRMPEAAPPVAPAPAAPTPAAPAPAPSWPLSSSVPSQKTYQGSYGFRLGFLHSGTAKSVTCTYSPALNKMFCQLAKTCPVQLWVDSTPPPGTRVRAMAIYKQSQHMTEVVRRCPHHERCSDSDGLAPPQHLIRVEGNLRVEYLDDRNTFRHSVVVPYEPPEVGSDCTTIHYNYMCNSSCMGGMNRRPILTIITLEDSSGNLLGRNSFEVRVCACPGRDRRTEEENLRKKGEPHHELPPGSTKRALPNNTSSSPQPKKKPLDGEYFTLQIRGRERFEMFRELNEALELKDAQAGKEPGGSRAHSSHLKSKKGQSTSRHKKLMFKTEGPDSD

Regarding `CC(C)(C)c1cc(C(C)(C)C)c(O)c(C(C)(C)C)c1`, the result in test [1], in test [2], in [3], in test [4], in test [5] and in [6] was inactive. Also, the result in test [7], in test [8] and in [9] was inactive.

For `CCCCOCCO`, the result in test [2], in [4], in [5], in test [6], in [8] and in [9] was inactive.

`COCC(C)O` (stereo unspecified): the result in [2], in [3], in [4], in [5], in test [10] and in [6] was inactive. The result in test [7], in [8] and in [9] was inactive.

As to `OC1CCC(C2CCCCC2)CC1` (stereo unspecified), the call in test [1], in [2], in test [4], in test [5], in test [10] and in [6] was inactive. For the same molecule, the outcome in [7], in [8] and in test [9] was inactive.

`CCCCCCC(=O)O`: the call in [1], in [2], in test [3], in [5], in test [10] and in [6] was inactive. Besides, the result in test [7] and in [8] was inactive.

In the case of `CCCCC(CC)COC(=O)CCCCC(=O)OCC(CC)CCCC` (stereo unspecified), the call in [1], in [2], in [4], in [5], in [10] and in test [6] was inactive. Moreover, the molecule was called inactive in test [7], in test [8] and in test [9].

Regarding `CCCCCCCCCCCCc1ccccc1S(=O)(=O)O`, the molecule was called inactive in test [6], in test [7], in [8] and in [9].

Consider `CCOC(=O)CC(O)(CC(=O)OCC)C(=O)OCC`, for which the outcome in test [10], in [6], in [7], in test [8] and in test [9] was inactive.

`C=C(C)C(=O)OCCC(F)(F)C(F)(F)C(F)(F)C(F)(F)C(F)(F)C(F)(F)F`: the outcome in test [1], in [2], in [3], in [4], in test [10] and in [6] was inactive. The outcome in test [7], in [8] and in test [9] was inactive.

`N#C[C@@H]1CC(F)(F)CN1C(=O)CNC1CC2CCC(C1)N2c1ncccn1` (stereo partly specified): the call in [1], in test [3], in test [5], in test [10], in test [6] and in [7] was inactive. In addition, the call in test [8] and in test [9] was inactive.

On to `OCCC(F)(F)C(F)(F)C(F)(F)C(F)(F)C(F)(F)C(F)(F)F`, for which the outcome in test [4], in test [5], in [10], in test [6] and in test [7] was inactive.

On to `O=C1OC2(c3ccccc31)c1cc(Br)c(O)c(Br)c1Oc1c2cc(Br)c(O)c1Br`, for which the call in test [1], in test [3] and in [5] was inactive.

For the molecule `CCC(C)(C)C1CCC(O)CC1` (stereo unspecified), the outcome in [1], in test [2], in test [4], in [5], in test [10] and in test [6] was inactive. In addition, the outcome in test [7], in test [8] and in [9] was inactive.

For `CC(=O)CC(C)(C)O`, the molecule was called inactive in test [1], in test [2], in test [4], in test [10], in test [6] and in test [7]. The molecule was classed as inactive in [8].

With `CC(O)C(=O)O` (stereo unspecified), the outcome in test [2], in test [4] and in test [10] was inactive.

In the case of `CCC(=C(c1ccc(O)cc1)c1ccc(OCCN(C)C)cc1)c1ccccc1`, the call in test [6], in [7], in [8] and in test [9] was inactive.

As for `CC(C)CCCCCCOC(=O)CCCCC(=O)OCCCCCCC(C)C`, the molecule was called inactive in [3], in test [10], in [6], in [7] and in test [9].

For the molecule `CN(C)C=O`, the result in test [1], in [2], in test [3], in test [4], in test [10] and in [6] was inactive. Besides, the call in test [7] and in [8] was inactive.

With `CCCCC(CC)COC(=O)CCCCC(=O)OCc1ccccc1` (stereo unspecified), the result in test [2], in test [5], in test [10], in test [6], in test [7] and in test [8] was inactive. Besides, in test [9], the result was inactive.

As for `CCc1nn(C2CCCCC2)c2cc(C3(C#N)CCC(C(=O)O)CC3)ccc12` (stereo unspecified), the outcome in [1], in test [3], in [4] and in test [5] was inactive. For the same molecule, the half-maximal activity concentration (AC50) in test [2] is 73500 nM (active); in [10], 75200 nM (active); in [7], 324 nM (active); in [8], 384 nM (active); in test [9], 377 nM (active).

What is called AC50 is the concentration at which the activity in the assay is half-maximal.
